Screens deposited in PubChem by National Center for Advancing Translational Sciences (NCATS).
Pf growth 48h: P. falciparum growth inhibition at 48 hours (one generation); P. falciparum luciferase growth in erythrocytes, 48 h; Potency, µM (doses to about 28.7 µM), for inactives: at the highest dose activity change, negative = inhibition, usual class: inhibitors; hit rate 5.9% among 310,000; further: on the % scale 0 is the no-effect control and ±100 the full control effect
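Luminescence readout; reporter = integrated firefly luciferase in P. falciparum. RBC culture at 2% hematocrit, 0.1% parasitemia final, 37 C/5% CO2; decreased signal taken as growth inhibition.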
Sm TGR inh: blocks Schistosoma mansoni thioredoxin glutathione reductase; Q962Y6; purified TGR, DTNB reduction, TNB absorbance 405 nm; Potency, µM (series often up to 114 µM), without a hit: top-dose activity change, negative = inhibition, hits mostly inhibitors; hit rate 3% among 360,000; AID 485364; further: on the % scale 0 is the no-effect control and ±100 the full control effect; nearly all actives have a fitted effect of over 60% in size
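Kinetic colorimetric format: TGR-catalysed, NADPH-driven DTNB reduction monitored via TNB absorbance. Enzyme dispensed at 20 nM; compound exposure 15 min at room temperature before reaction start.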
SARS PLP yeast: blocks SARS-CoV papain-like protease in a yeast assay; S. cerevisiae expressing SARS-CoV PLpro, growth rescue; Potency, µM (highest dose often 32.9 µM), for the others: at the top dose activity, positive = growth rescue, most hits filed as activators; hit rate 0.19% among 330,000; calls by dose curve; further: 0% is about no effect; nearly all actives have a fitted effect of over 55% in size
AmpC detergent: blocks E. coli AmpC beta-lactamase in detergent assay; P00811; AmpC hydrolysis of nitrocefin, absorbance 480 nm, 0.01% Triton; Potency, µM (series often up to 114 µM), without a hit: at the highest dose activity change, negative = inhibition, most hits filed as inhibitors; hit rate 0.041% among 370,000; AID 485294;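 further: 0% = no-compound wells and -100% = no-enzyme wells; nearly all actives have a fitted effect of over 25% in size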
Target sequence (P00811 whole entry, looked up): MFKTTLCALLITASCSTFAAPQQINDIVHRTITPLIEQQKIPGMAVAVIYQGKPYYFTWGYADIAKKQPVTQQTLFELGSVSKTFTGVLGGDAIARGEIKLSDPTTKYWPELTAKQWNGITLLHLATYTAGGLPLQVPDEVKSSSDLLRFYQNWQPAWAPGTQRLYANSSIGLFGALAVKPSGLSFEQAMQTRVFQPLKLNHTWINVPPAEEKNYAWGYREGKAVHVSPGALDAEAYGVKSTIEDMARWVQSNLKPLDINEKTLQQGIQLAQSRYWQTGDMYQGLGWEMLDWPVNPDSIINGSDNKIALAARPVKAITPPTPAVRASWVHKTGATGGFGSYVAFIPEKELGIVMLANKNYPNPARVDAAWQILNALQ
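20 mM phosphate pH 7.0 + 0.01% (detergent screen) or 0.0001% Triton X-100; 5.3 nM AmpC reagent; cpd preinc 15 min RT; nitrocefin (800 uM stock) to start; A480 q20 s × 4 min; Activity was normalised to no-enzyme and no-compound control wells.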
Pf growth 96h: P. falciparum growth inhibition at 96 hours; AID 504834; Potency, µM (top dose mostly 28.7 µM), for the others: top-dose activity change, negative = inhibition, usual class: inhibitors; P. falciparum luciferase reporter growth, 96 h; hit rate 6.9% among 320,000; further: on the % scale 0 is the no-effect control and ±100 the full control effect
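P. falciparum expressing integrated firefly luciferase, in erythrocytes at 2% hematocrit, 0.05% parasitemia, incubated with compounds 96 h at 37 C, 5% CO2. Growth inhibition read as loss of luminescence; two-generation exposure targets delayed-death apicoplast inhibitors.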
AmpC inh no detg: blocks E. coli AmpC beta-lactamase in detergent-free assay. Potency, µM (highest dose often 57.1 µM), for the others: top-dose activity change, negative = inhibition, actives largely listed as inhibitors. AID 485341. P00811. AmpC nitrocefin hydrolysis, absorbance 480 nm, 0.0001% Triton. hit rate 0.52% among 330,000;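 further: plate controls were no compound for no effect and no enzyme for full effect; nearly all actives have a fitted effect of over 20% in size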
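20 mM phosphate pH 7.0 + 0.01% (detergent screen) or 0.0001% Triton X-100; 5.3 nM AmpC reagent; cpd preinc 15 min RT; nitrocefin (800 uM stock) to start; A480 q20 s × 4 min; Activity was normalised to no-enzyme and no-compound control wells.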
Starred values were filed as active, the others as inactive; ? = inconclusive; nt = no result shown; ! = a repeat was not active; [ ] = dose if it differs, or a comment. An excerpt weighted towards active compounds, which were near 12% of everything screened. Unless noted, the call rests on the fitted dose curve; in most records, active means well fitted curve in the direction sought with a large enough effect; inconclusive means small, poorly fitted or top-dose-only effect, or another doubt; inactive means no such curve, though single readings can be large; an effect the other way counts as inactive or inconclusive. Potency means the concentration at half of the fitted maximal effect.

SMILES	Pf growth 48h	Sm TGR inh	SARS PLP yeast	AmpC detergent	Pf growth 96h	AmpC inh no detg
COc1ccc(CCNC(=O)c2cc(S(=O)(=O)N3CCCC(C)C3)cn2C)cc1OC (stereo unspecified)	nt	1%	nt	0%	nt	nt
CCc1cc(-c2n[nH]c(C)c2-c2nc3ccccc3s2)c(O)cc1OCC(=O)NN	5.2µM*	5%	2%	1%	17%	107%
COc1ccc2nc(NC(=O)C3CSC4(C)CCC(=O)N34)sc2c1 (stereo unspecified)	8%	-12%	nt	?	28%	-14%
CCOc1ccc(C(=O)Nc2nnc(S(=O)(=O)N(CC)c3ccccc3C)s2)cc1	nt	-5%	nt	11%	nt	nt
CCOc1ccc(Cl)cc1CN1CCOCC1	nt	17%	-8%	3%	13%	0%
CCCCNC(=O)C1c2cc(OC)c(OC)cc2C(=O)N(C)C1c1cccs1 (stereo unspecified)	-6%	9%	-2%	?	2.1µM*	-5%
COc1cccc(C2C(C(=O)Nc3ccc(C)cc3C)=C(C)Nc3ncnn32)c1OC (stereo unspecified)	12µM*	-23%	0%	-9%	-11%	-14%
CCOC(=O)C(C)NC(=O)C1CCN(c2ncnc3c2nc2n3CCCCC2)CC1 (stereo unspecified)	nt	2%	nt	11%	nt	nt
Cc1ccc(C)c(NC(=O)CSc2nc(N)c(NC(=O)c3cccs3)c(=O)[nH]2)c1	10%	-14%	20%	-17%	-14%	14µM*
N=c1n(CC(=O)c2cccs2)c2ccccc2n1Cc1ccccc1	?	6%	0%	-5%	4.7µM*	17%
Cc1ccc(CN2CCN(Cc3ccco3)CC2)cc1	5%	0%	2%	-15%	?	-15%
Cc1cc(Cl)ccc1C(=O)C1CCCN(C(=O)c2cnn(C(C)C)c2)C1 (stereo unspecified)	?	-19%	0%	3%	?	97%
O=C(O)c1cccc(NS(=O)(=O)c2ccc3nnn(O)c3c2)c1	16%	-6%	1%	-5%	36%	2%
Cc1cc(O)c2c(C)c(CC(=O)NCc3ccccc3Cl)c(=O)oc2c1	nt	0%	nt	11%	nt	nt
Cc1ccc(-n2nc(C(=O)Nc3ccc(F)cc3Cl)c(=O)n(C)c2=O)cc1	nt	3%	nt	22%	nt	nt
O=C(CSc1nc2[nH]ncc2c(=O)n1-c1ccccc1)N1CCCCCC1	-21%	7%	1%	-7%	10µM*	3%
COCC(=O)N1c2nc(-c3ccco3)nn2C2(CCCCC2)[C@@H]2CCCC[C@@H]21	nt	-23%	nt	13%	nt	nt
CC(C)C(NC(=O)C1CCCCC1)C(=O)NCCc1ccccc1 (stereo unspecified)	9%	5%	-5%	-13%	?	-23%
Cc1cc(C)n2ncc(C(=O)NCc3cccnc3)c2n1	11%	12%	3%	?	2.3µM*	-19%
CN1CCN(c2cc(N3CCN(C(=O)c4ccco4)CC3)c3c4c(onc24)-c2ccccc2C3=O)CC1	?	10µM*	-5%	-2%	45%	99%
CN(Cc1nc(-c2ccccc2)no1)C(=O)c1ccco1	38%	4%	2%	-15%	-3%	14%
CCCCn1c(-c2ccncc2)nc2c1c(=O)[nH]c(=O)n2CC(C)C	?	10%	-2%	-12%	?	-20%
C[C@H](CO)N1C[C@H](C)[C@@H](CN(C)S(=O)(=O)c2ccc(F)cc2)Oc2ccc(NC(=O)Cc3ccccc3)cc2C1=O	nt	nt	4%	nt	nt	186%
CCN1CCN(c2cc(C)c3cc(NC(=O)/C=C/c4ccc(OCCC(C)C)cc4)ccc3n2)CC1	nt	12%	nt	3%	nt	nt
CCOC(=O)C1=C(CC)NC2=C(C(=O)CCC2)C1c1ccc(OC)c(OC)c1 (stereo unspecified)	7.4µM*	6%	-1%	3%	nt	15%
SMILES	Pf growth 48h	Sm TGR inh	SARS PLP yeast	AmpC detergent	Pf growth 96h	AmpC inh no detg
COC(=O)c1sccc1S(=O)(=O)N1CCN(c2cccc(C)c2C)CC1	nt	-5%	nt	5%	nt	nt
CCn1cc(S(=O)(=O)c2ccccc2)c(=O)c2cc(F)c(N3CCCCCC3)cc21	nt	-1%	nt	2%	nt	nt
CCCSc1nnc(NC(=O)CSc2sc3c(O)cc(=O)[nH]c3c2C#N)s1	18%	40µM*	3%	1%	16%	-41%
COc1ccc(NC(=O)C2CC(c3ccc(OC)c(OC)c3)=NO2)cc1OC (stereo unspecified)	-4%	2%	4%	-1%	13µM*	61%
O=C(NCc1ccc(Cl)cc1)C1CCN(S(=O)(=O)c2ccccc2)CC1	9%	25µM*!	1%	1%	-8%	4%
CCOC(=O)/C(N=O)=C(\O)C1CCN(C(=O)OCC)CC1	nt	-24%	11%	-12%	13µM*	0%
CCOC(=O)C(C)Oc1ccc(=O)n(-c2ccccc2)n1 (stereo unspecified)	-2%	-2%	0%	-4%	1.9µM*	-13%
COCCOc1cc(NC(=O)CS(=O)CC(=O)N(C)C)c(Cl)cc1Cl (stereo unspecified)	36%	5%	-1%	10%	?	-13%
Cc1ccc(-c2nn(-c3ccccc3)cc2/C=C/C(=O)O)o1	6%	32µM*	1%	-4%	-7%	-13%
CCCCOC(=O)c1cc(=O)[nH]c2ccccc12	6%	-1%	-3%	0%	12µM*	-21%
CCOc1ccc2nc(NC(=O)CS(=O)(=O)c3ccc(C)cc3)sc2c1	nt	-28%	-1%	1%	12%	-39%
CCOc1ccc(C(=O)Nc2ccc3oc(-c4cccnc4)nc3c2)cc1	nt	-2%	nt	7%	nt	nt
COc1ccc(-c2nn(-c3ccccc3)cc2C(=O)N2CCN(S(=O)(=O)c3cccc(F)c3)CC2)cc1	10µM*	-4%	5%	?	?	44%
CCc1nnc(NS(=O)(=O)c2ccc(NC(=S)NC(=O)c3ccncc3)cc2)s1	87%	20µM*	2%	-1%	56%	-10%
COc1ccc(C(C(=O)NCC2CCCO2)N(C(=O)CNC(=O)c2cccs2)c2ccc(C)cc2)cc1OC (stereo unspecified)	10µM*	6%	0%	0%	-4%	134%
Cc1ccc2cc(CN(C(=O)c3cccnc3)C(C)C)c(=O)[nH]c2c1	12µM*	7%	0%	-9%	?	-20%
CN(CCO)c1c2c(nc3cc(-c4cccc(F)c4)nn13)CCCC2	81%	1%	-26%	-5%	?	40%
COc1ccc(NS(=O)(=O)c2ccc(-c3cnc(C4CC4)o3)cc2)cc1Cl	nt	7%	nt	4%	nt	nt
COc1ccc(-c2cc(C(=O)N3CCCC(C(F)(F)F)C3)c3ccccc3n2)cc1 (stereo unspecified)	?	1%	7%[6.58 µM]	-5%	-107%	27%
COc1ccc(C(CNC(=O)c2cc(C)oc2C)N2CCOCC2)cc1 (stereo unspecified)	-1%	28µM*	-9%	-4%	13%	10%
